In the library only some 3.7% were active in any assay of this set; here they are far more common.
tim23-1 inh – growth inhibitors of tim23-1 mutant yeast; actives 1.3% (n = 330,000); S. cerevisiae tim23-1 growth, BacTiter-Glo luminescence, 24 h; inhibition, % at 20 µM;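 active = growth inhibition of the mutant yeast at or above 50%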;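 note: temperature-sensitive mutant grown at 25 °C; plate controls were DMSO-treated mutant yeast for no effect and medium wells lacking yeast for full effect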
PfHsp90 set2 – inhibits growth of yeast expressing Plasmodium falciparum Hsp90 | S. cerevisiae expressing PfHsp90, BacTiter-Glo ATP, 48 h; yeast lacking PDR1 and PDR3 efflux regulators | inhibition, % at 9.4 µM | actives 0.32% (n = 310,000);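 active = every replicate shows inhibition above about 80%, whatever the replicate mean, limit read from the data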;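 note: 0% = DMSO neutral controls and 100% = 20 µM radicicol positive controls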
V-ATPase pH – alters yeast V-ATPase proton transport. S. cerevisiae, pHLuorin cytosolic pH fluorescence. response, % at 10 µM. actives 0.37% (n = 350,000). AID 504577; in the data active = response mostly above about 7.3%, no sharp cut-off; inactive = mostly below about 5.4%; note: actives read high
TIM10 inh – inhibits growth of TIM10 yeast strain; S. cerevisiae TIM10 strain growth, BacTiter-Glo luminescence, 24 h; inhibition, % at 10 µM; actives 1.4% (n = 330,000); AID 463195;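 active = inhibition of 40% or more at the single tested concentration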;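 note: wild-type TIM10 isogenic control strain grown at permissive 25 °C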
tim10-1 inh – tim10-1 yeast growth inhibition. actives 2.2% (n = 330,000). S. cerevisiae tim10-1 ts strain growth, BacTiter-Glo, 24 h. inhibition, % at 20 µM;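 active = inhibition of at least 40%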;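 note: mutant grown at 25 °C; 0% = DMSO wells with yeast and 100% = wells holding no yeast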
TIM10 conf – TIM10 yeast growth inhibition, confirmed | S. cerevisiae tim10 strain growth, BacTiter-Glo luminescence, 24 h | actives 63% (n = 4,600) | AID 463215 | inhibition, % at 10 µM | shares compounds with TIM10 inh;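 active = inhibition of yeast growth at or above a set limit in either of two replicates at 10 µM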;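 note: this counterscreen used the strain with wild-type TIM10; 0% = yeast with DMSO and 100% = medium wells lacking yeast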
Numbers without * were called inactive.

Screening Cc1ccc(N(CC(=O)NCc2ccccc2)C(=O)c2csnn2)cc1 returned tim23-1 inh 11.6, PfHsp90 set2 1.7, V-ATPase pH -0.1, TIM10 inh -1.7 and tim10-1 inh 19.2.
`Cc1ccc(S(=O)(=O)n2nc(OC(=O)c3cccs3)cc2N)cc1` gave tim23-1 inh 37.2, PfHsp90 set2 -14.4, V-ATPase pH -2.2, TIM10 inh 47.3*, tim10-1 inh 33.8 and TIM10 conf 17.8.
`CN(C)N1C(N)=C(C#N)C(c2ccc3c(c2)OCO3)C2=C1CCCC2=O` (configuration not stated) gave tim23-1 inh 11.3, PfHsp90 set2 10.7, V-ATPase pH -1.1, TIM10 inh 3.8 and tim10-1 inh 11.3.
Screening Cc1cccc(N2CCN(S(=O)(=O)c3ccc(S(=O)(=O)N4CCCC4)cc3)CC2)c1C returned tim23-1 inh 5.3, V-ATPase pH -1.4, TIM10 inh 4.6 and tim10-1 inh -0.4.
`O=C(NC(=S)Nc1ccc(Cc2ccncc2)cc1)c1ccccc1` gave tim23-1 inh 30.1, PfHsp90 set2 -73.9, V-ATPase pH 3.8, TIM10 inh 50.6*, tim10-1 inh 29.3 and TIM10 conf -28.8.
For O=S(=O)(Nc1cccc2c1CCCC2)c1cccc(C(F)(F)F)c1 the results were tim23-1 inh 15.6, PfHsp90 set2 11.9, V-ATPase pH 1.9, TIM10 inh 32.5 and tim10-1 inh 29.1.
Oc1nc(Nc2cccc(Cl)c2)sc1/C=C1\C=Nc2ccccc21 was read as tim23-1 inh 34.7, PfHsp90 set2 -25.1, V-ATPase pH -2.7, TIM10 inh 44.3*, tim10-1 inh 18.0 and TIM10 conf -16.4.
Screening CCN(Cc1ccccc1)S(=O)(=O)c1c(C)[nH]c(C)c1C(=O)N1CCCC1 returned tim23-1 inh -4.5, PfHsp90 set2 -2.0, V-ATPase pH -4.6, TIM10 inh 52.5*, tim10-1 inh -6.9 and TIM10 conf -4.9.
CC(C)CCCCCCCCCCCCC(=O)NCC(=O)NC1C(O)C(O)C(Nc2ncnc3nc[nH]c23)OC1C(O)CO (configuration not stated) was read as PfHsp90 set2 -10.9 and V-ATPase pH -3.3.
Screening CCSc1ncccc1-c1nc2ccccc2[nH]1 returned tim23-1 inh 38.7, PfHsp90 set2 -22.9, V-ATPase pH -0.1, TIM10 inh 43.0*, tim10-1 inh 15.0 and TIM10 conf 17.2.
COc1ccc2c(c1)OC13CCN(C)CC1C2C(C(=O)c1ccc(F)cc1)C(=O)N3 (configuration not stated) was read as tim23-1 inh 4.2, PfHsp90 set2 7.6, V-ATPase pH -5.4, TIM10 inh -16.7 and tim10-1 inh 26.5.
`O=C(C[C@H]1C/C=C\CCC(=O)OC[C@H]2CCCN2C1=O)NCCO` gave tim23-1 inh 9.3, PfHsp90 set2 -13.4, V-ATPase pH -2.2, TIM10 inh 3.2 and tim10-1 inh 6.6.
For COc1cc2cc(CCCO)oc(=O)c2cc1OC the results were tim23-1 inh -0.1, PfHsp90 set2 -10.7, V-ATPase pH 0.5, TIM10 inh -10.5 and tim10-1 inh -20.2.
Screening Cc1cc(C)cc(NC(=S)NCc2ccc3c(c2)OCO3)c1 returned tim23-1 inh -14.7, PfHsp90 set2 -7.7, V-ATPase pH 5.3, TIM10 inh 41.7*, tim10-1 inh 11.1 and TIM10 conf 16.1.
For CCOC(=O)c1ccc(NC(=O)c2c(N)n(Cc3ccccc3)c(=O)[nH]c2=O)cc1 the results were tim23-1 inh -11.5, PfHsp90 set2 5.3, V-ATPase pH -2.1, TIM10 inh 97.6*, tim10-1 inh -15.2 and TIM10 conf -16.2.
O=C1C(c2ccnc3ccccc23)=C(O)c2ccccc21 was read as tim23-1 inh 23.4, PfHsp90 set2 24.0, V-ATPase pH 1.7, TIM10 inh 54.9*, tim10-1 inh 13.4 and TIM10 conf 38.1*.
CCn1cc(Br)c(C(=O)Nc2ccc(Cl)c(Cl)c2)n1 was read as tim23-1 inh 24.3, PfHsp90 set2 -57.4, V-ATPase pH -1.8, TIM10 inh 61.8*, tim10-1 inh 38.0 and TIM10 conf 45.2*.
`O=C1c2ccccc2C(=O)C1c1ccnc2ccccc12` gave tim23-1 inh 24.7, PfHsp90 set2 8.9, V-ATPase pH -1.0, TIM10 inh 49.3*, tim10-1 inh 19.5 and TIM10 conf 39.1*.
For CCOC(=O)Nc1cccc(OCC(=O)Nc2ccc3c(c2)CCC3)c1 the results were tim23-1 inh 29.3, V-ATPase pH -2.3, TIM10 inh 49.2*, tim10-1 inh -24.5 and TIM10 conf 2.7.
`CCC(=O)Nc1cccc(C2=NOC3(C2)C[C@@H](C(N)=O)N(C(=O)C2(C)CC2)C3)c1` (some centres not stated) gave tim23-1 inh -3.0, V-ATPase pH 5.5, TIM10 inh -3.3 and tim10-1 inh -14.0.
For O=C(Nc1nc2ccccc2s1)C1CC(=O)N(c2ccc(Cl)cc2)C1 (configuration not stated) the results were tim23-1 inh 42.7, PfHsp90 set2 -8.6, V-ATPase pH -0.6, TIM10 inh 47.8*, tim10-1 inh 26.7 and TIM10 conf -22.0.
Screening CCC(C(=O)N1CCN(Cc2ccc3c(c2)OCO3)CC1)n1nnc2ccccc2c1=O (configuration not stated) returned V-ATPase pH 1.1.
Screening O=C(N/N=C/c1ccnc2ccccc12)c1ccccc1O returned tim23-1 inh -9.1, PfHsp90 set2 -20.4, V-ATPase pH 0.4, TIM10 inh 3.1 and tim10-1 inh -1.3.
`Cc1cccc(-c2n[nH]c(=S)n2Cc2ccccc2)c1` gave tim23-1 inh 23.1, PfHsp90 set2 -10.5, V-ATPase pH -6.4, TIM10 inh 41.4*, tim10-1 inh 38.2 and TIM10 conf -39.7.
CCOC(=O)N1CCN(C(=O)c2ccc3c(c2)sc2nc(-c4ccc(OC)cc4)cn23)CC1 was read as tim23-1 inh 16.3, PfHsp90 set2 -18.4, V-ATPase pH 4.2, TIM10 inh 49.9*, tim10-1 inh 18.0 and TIM10 conf 44.3*.
`O=C(Cc1ccc(Cl)cc1)NC1CCCN(Cc2ccccc2F)C1` (configuration not stated) gave tim23-1 inh 18.7, PfHsp90 set2 28.5, V-ATPase pH 1.4, TIM10 inh -0.8 and tim10-1 inh 13.7.
CC(=O)N1CCN(S(=O)(=O)c2cccc(C(=O)NC3CCCC3)c2)CC1 was read as tim23-1 inh 1.0, PfHsp90 set2 12.0, V-ATPase pH -2.3, TIM10 inh 1.2 and tim10-1 inh 11.0.
Screening Oc1ccc(-c2csc(Nc3ccccn3)n2)cc1 returned tim23-1 inh 43.4, PfHsp90 set2 -0.3, V-ATPase pH 3.2, TIM10 inh 32.9 and tim10-1 inh 32.2.
CN1c2ccccc2C(C)(C)[C@]12C=Cc1cc(O)ccc1O2 was read as tim23-1 inh 41.6, PfHsp90 set2 -23.9, V-ATPase pH -2.1, TIM10 inh 45.2*, tim10-1 inh 35.8 and TIM10 conf 34.9*.

Screens deposited in PubChem BioAssay by several laboratories.
